A short description of assay [1]: inhibitors of TNFa-induced NFkB p65 translocation, primary screen, imaging, HUVEC, MLSMR starter and 10KST1 sets (AID 438;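 active = inhibition above 20% together with a positive visual image hit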;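 note: compound added about 3h40 before a 20 min TNFalpha stimulation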;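 for inhibition: signal is the nuclear over cytoplasmic p65 intensity ratio per well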). The note with it: HUVEC TNFa-induced p65 nuclear translocation; cell count: measured here: nuclei count (cytotoxicity indicator), at 2.08 µM; inhibition: at 2 µM, stronger effect = higher value, 0% TNFa-plus-vehicle, 100% no-TNFa wells.
Assay [2] in a line: inhibitors of mutant huntingtin aggregation, primary screen, imaging, exon1htt(103Q)mCFP cells, high-content imaging (AID 483;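 active = visual image review flags a hit and inhibition of aggregation exceeds 20%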;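 note: compound exposure lasted 3 days before fixation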;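 for nuclei count: percent of the per-plate median nuclei count of sample wells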). The note with it: exon1htt(103Q)mCFP cell line, aggregate imaging, at 2 µM; inhibition of aggregation: stronger effect = higher value; nuclei count: measured here: cell count, toxicity.
Assay [3] can be described thus: inhibitors of E-selectin induction by TNFa, primary screen, imaging, HUVEC, immunofluorescence, MLSMR starter and 10KST1 sets (AID 487).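 For inhibition: signal is fraction of cell area covered by stained E-selectin grains.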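 For nuclei count: 100% = median nuclei count of all wells on the same plate.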 The note with it: HUVEC TNFalpha-induced E-selectin immunofluorescence imaging, at 2 µM; inhibition: stronger effect = higher value; nuclei count: measured here: cell number, toxicity.
The target of assay [4] is Voltage-gated potassium channel subunit beta-2 (Rattus norvegicus) (UniProt P62483). The assay is described as follows: KvBeta enzyme negative modulators, primary screen, biochemical, NADPH fluorescence (AID 622;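 active = fluorescence slope higher than the sample average by over 3 SD, cut at about -0.22 in these data, passing the limit was not always enough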;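 note: slope of raw intensity against log time taken from 70 to 1610 s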). The conditions noted are these: recombinant KvBeta, 4-cyanobenzaldehyde reduction, at 10 µM, stronger effect = higher value.
Assay [5] shares this target. Briefly: KvBeta positive modulators, primary screen, biochemical, NADPH fluorescence (AID 623;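 active = NADPH fluorescence slope more negative than the mean of all samples by about 3 SD, 99.7% confidence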;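 note: fluorescence intensity change per second fitted from 20 to 320 s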). The conditions noted are these: Recombinant KvBeta, NADPH fluorescence decrease slope, 10 min; at 10 µM; stronger effect = lower value.
Assay [6] concerns the target Alpha-2C adrenergic receptor (Homo sapiens) (UniProt P18825). The assay is described as follows: modulators of alpha2C/GIRK thallium flux, primary screen, cell-based, HEK293 alpha2C/GIRK1/2 (AID 624;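 active = fluorescence slope after compound addition differing from the mean of all screened samples at 99.7% confidence, in either direction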;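 note: slope of fluorescence ratio to pre-addition baseline per second over 15 to 24 s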). The conditions noted are these: thallium flux BTC fluorescence, at 10 µM, actives lie on both sides.
Assay [7] can be described thus: inhibitors of Sendai virus-induced IRF3 signaling, primary screen, TLR/RLR signaling modifier project, cell-based, Sendai virus stimulus, luciferase, 10K MLSCN set (AID 602276;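 active = inhibition at or above 50% at 10 µM; inactive = inhibition below 50%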;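 note: firefly luciferase from ISG56 promoter only with Renilla not read in this screen; 0% = Sendai virus plus DMSO and 100% = medium plus DMSO without virus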). The note with it: HEK293 RL24 IRF3 luciferase reporter, at 10 µM, stronger effect = higher value. (In a reporter assay the amount or activity of a reporter protein is the signal.)
Assay [8] is described as follows: inhibitors of poly I:C-induced TLR3 signaling, primary screen, cell-based, poly I:C stimulus, luciferase, 10K MLSCN set (AID 602277;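 active = inhibition of the reporter signal at or above 50%; inactive = inhibition below 50%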). The note with it: HEK293-TLR3 RL24 IRF3 luciferase reporter, at 10 µM, stronger effect = higher value.

Active and inactive are the calls of the source.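 Rule for the calls, unless noted: active = visually confirmed hit in the image check and inhibition above 20%; inconclusive = visually confirmed hit but inhibition not above 20%; inactive = no visual hit in the image check.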

Chain of Alpha-2C adrenergic receptor (Homo sapiens) (P18825 whole entry, looked up): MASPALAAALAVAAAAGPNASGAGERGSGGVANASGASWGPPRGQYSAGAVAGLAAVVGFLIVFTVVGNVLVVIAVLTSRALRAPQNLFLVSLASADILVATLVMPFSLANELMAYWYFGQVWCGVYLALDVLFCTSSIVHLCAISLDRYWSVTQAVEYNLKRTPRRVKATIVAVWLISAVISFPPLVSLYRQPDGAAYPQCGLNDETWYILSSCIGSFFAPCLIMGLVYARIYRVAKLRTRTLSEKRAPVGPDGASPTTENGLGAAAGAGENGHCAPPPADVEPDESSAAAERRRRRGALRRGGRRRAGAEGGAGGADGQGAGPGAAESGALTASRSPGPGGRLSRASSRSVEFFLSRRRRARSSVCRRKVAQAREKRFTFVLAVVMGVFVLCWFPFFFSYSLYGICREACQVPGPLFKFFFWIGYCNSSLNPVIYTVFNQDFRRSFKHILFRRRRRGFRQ
Chain of Voltage-gated potassium channel subunit beta-2 (Rattus norvegicus) (P62483 whole entry, looked up): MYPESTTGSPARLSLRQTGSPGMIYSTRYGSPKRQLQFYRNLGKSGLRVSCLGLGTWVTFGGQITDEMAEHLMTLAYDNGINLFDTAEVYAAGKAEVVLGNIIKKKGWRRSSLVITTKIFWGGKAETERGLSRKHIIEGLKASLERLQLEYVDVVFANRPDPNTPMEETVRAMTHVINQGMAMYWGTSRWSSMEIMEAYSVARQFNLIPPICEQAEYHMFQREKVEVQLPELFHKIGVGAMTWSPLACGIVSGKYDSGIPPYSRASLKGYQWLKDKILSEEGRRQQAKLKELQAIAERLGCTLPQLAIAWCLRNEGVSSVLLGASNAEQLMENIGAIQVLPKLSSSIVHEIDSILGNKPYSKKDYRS

As to `CC(=O)c1cccc(NC(=O)N2CCCc3ccccc32)c1`, in assay [1], the cell count stood at 334. Besides, the inhibition in assay [1] was 2% (inactive); in assay [3], -43.9% (inactive); in assay [7], 9.66% (inactive); in assay [8], -1.85% (inactive). Besides, the inhibition of aggregation in assay [2] is -9.8% (inactive). In addition, the results for the nuclei count in assay [2] and in assay [3] were 95.3% and 120%, respectively. The fluorescence slope in assay [4] was -0.622 (inactive). Also, the NADPH fluorescence slope in assay [5] was 3.7e-06 (inactive). Besides, the slope in assay [6] is 0.00357 (inactive).

Take `COc1ccc(CCn2c(NCCCN3CCOCC3)nc3c2c(=O)[nH]c(=O)n3C)cc1`: the cell count in assay [1] stood at 395. For the same molecule, the inhibition was 2.1% (inactive) in assay [1], -6.4% (inactive) in assay [3], -6.62% (inactive) in assay [7] and -4.13% (inactive) in assay [8]. In addition, the inhibition of aggregation in assay [2] is -5.3% (inactive). Further, the nuclei count amounted to 110% in assay [2] and 99.3% in assay [3]. Further, in assay [4], the fluorescence slope is -0.539 (inactive). In assay [5], the NADPH fluorescence slope is 2.7e-05 (inactive). The slope in assay [6] is 0.00501 (inactive).

As to `Cc1cnn(Cc2ccccc2)c1N`, the cell count in assay [1] stood at 638. The inhibition in assay [1] was 2.3% (inactive); in assay [3] it was 25.6% (inactive); in assay [7], 14.7% (inactive); in assay [8] it was 21.3% (inactive). The inhibition of aggregation in assay [2] is -4.6% (inactive). In addition, the nuclei count worked out at 105% in assay [2] and 100% in assay [3]. Moreover, the fluorescence slope in assay [4] was -0.6 (inactive). Besides, the NADPH fluorescence slope in assay [5] is -3.5e-05 (inactive). Besides, the slope in assay [6] was 0.00669 (inactive).

For `C=CCOc1ccc(/C(CC)=N/O)c(OC)c1`, the cell count in assay [1] was 387. Also, the inhibition in assay [1] was 15.3% (inactive); in assay [3], -29.6% (inactive); in assay [7], -7.92% (inactive); in assay [8], 0.412% (inactive). In addition, the inhibition of aggregation in assay [2] was -5.5% (inactive). Moreover, the nuclei count in assay [2] stood at 54.4%; in assay [3], 117%. In addition, in assay [4], the fluorescence slope is -0.442 (inactive). Also, the NADPH fluorescence slope in assay [5] was -3.1e-05 (inactive). Also, the slope in assay [6] is 0.00515 (inactive).

With `CCN(Cc1cc2cc(OC)ccc2[nH]c1=O)C(=O)c1ccncc1`, the cell count in assay [1] was determined as 458. Moreover, the inhibition is -1% (inactive) in assay [1], -34.1% (inactive) in assay [3], 13.5% (inactive) in assay [7] and 20.1% (inactive) in assay [8]. For the same molecule, in assay [2], the inhibition of aggregation is -12.3% (inactive). Further, the nuclei count in assay [2] turned out to be 111%; in assay [3] it was 198%. Further, in assay [4], the fluorescence slope is -0.498 (inactive). Moreover, in assay [5], the NADPH fluorescence slope was 4.7e-05 (inactive). The slope in assay [6] was 0.00638 (inactive).

With `Cc1cc(O)c(-c2cc(C(=O)Nc3ccc(S(=O)(=O)N4CCOCC4)cc3)[nH]n2)cc1C`, the cell count in assay [1] was 499. In addition, the inhibition was 5.8% (inactive) in assay [1], -62.7% (inactive) in assay [3], -12.1% (inactive) in assay [7] and -24.7% (inactive) in assay [8]. The inhibition of aggregation in assay [2] is -6.9% (inactive). In addition, the values for the nuclei count in assay [2] and in assay [3] were 100% and 153%, respectively. Also, in assay [4], the fluorescence slope is -0.584 (inactive). In addition, the NADPH fluorescence slope in assay [5] is -1.4e-05 (inactive). Also, the slope in assay [6] was 0.00629 (inactive).

On to `COC(=O)c1ccc(NC(=O)CN2CCN(c3ccc(Cl)cc3)CC2)cc1`, for which the cell count in assay [1] came out at 355. Besides, the inhibition in assay [1] is -11.2% (inactive); in assay [3] it was 8.1% (inactive); in assay [7], 20.2% (inactive); in assay [8], 21.5% (inactive). The inhibition of aggregation in assay [2] was 12.9% (inactive). The nuclei count in assay [2] was 101%; in assay [3], 91.5%. The fluorescence slope in assay [4] was -0.571 (inactive). For the same molecule, the NADPH fluorescence slope in assay [5] was 1.7e-05 (inactive). Also, the slope in assay [6] was 0.00455 (inactive).

Take `Cc1cc(C)c2c(n1)nn1c(N3CCN(c4cccc(Cl)c4)CC3)cc(C)nc21`: the cell count in assay [1] is 458. For the same molecule, the inhibition in assay [1] is -7.1% (inactive); in assay [3] it was -60.1% (inactive); in assay [7] it was 9.81% (inactive); in assay [8], 21.4% (inactive). Besides, the inhibition of aggregation in assay [2] is 3.7% (inactive). Also, the nuclei count came to 97.9% in assay [2] and 130% in assay [3]. In assay [4], the fluorescence slope was -0.303 (inactive). In assay [5], the NADPH fluorescence slope was 1.1e-05 (inactive). Also, in assay [6], the slope is 0.00567 (inactive).

Take `Cc1cc(C)c(C)c(OCC(=O)NCC2CCCO2)c1` (centres undefined): in assay [1], the cell count was determined as 371. Further, the inhibition in assay [1] was -13.5% (inactive); in assay [3], -65.1% (inactive); in assay [7], -5.32% (inactive); in assay [8], 21% (inactive). Also, the inhibition of aggregation in assay [2] is -15% (inactive). Further, the nuclei count was 97.1% in assay [2] and 110% in assay [3]. Also, the fluorescence slope in assay [4] is -0.521 (inactive). Further, in assay [5], the NADPH fluorescence slope is -3.4e-05 (inactive). The slope in assay [6] was 0.0063 (inactive).

As to `CCN(CC)S(=O)(=O)c1ccc(NC(=O)CN(c2cccc(F)c2)S(C)(=O)=O)cc1`, the cell count in assay [1] was 426. Moreover, the inhibition in assay [1] is 1.1% (inactive); in assay [3] it was -25.3% (inactive); in assay [7], 8.61% (inactive); in assay [8], 18.3% (inactive). For the same molecule, in assay [2], the inhibition of aggregation was -25.1% (inactive). Besides, the nuclei count was 107% in assay [2] and 98.6% in assay [3]. The fluorescence slope in assay [4] is -0.449 (inactive). Besides, the NADPH fluorescence slope in assay [5] was 2.5e-05 (inactive). The slope in assay [6] was 0.00334 (inactive).

With `CCCCC(=O)NCCc1ccc(S(N)(=O)=O)cc1`, the cell count in assay [1] was 555. Besides, the inhibition in assay [1] is 10.7% (inactive); in assay [3] it was -35% (inactive); in assay [7] it was 3.38% (inactive); in assay [8], 10.4% (inactive). In addition, the inhibition of aggregation in assay [2] is 1.1% (inactive). Also, the nuclei count in assay [2] was determined as 101%; in assay [3] it was 88.9%. The fluorescence slope in assay [4] was -0.412 (inactive). The NADPH fluorescence slope in assay [5] was -5.1e-05 (inactive). In addition, the slope in assay [6] is 0.0057 (inactive).

As for `CCc1nc(C)ccc1OCC(=O)O`, the cell count in assay [1] came to 332. Further, the inhibition in assay [1] was 1% (inactive); in assay [3], 9.9% (inactive); in assay [7], -11.9% (inactive); in assay [8], -14.7% (inactive). Besides, the inhibition of aggregation in assay [2] was -30% (inactive). Besides, the nuclei count was 89.2% in assay [2] and 102% in assay [3]. Also, the fluorescence slope in assay [4] is -0.459 (inactive). Further, the NADPH fluorescence slope in assay [5] is -6.3e-05 (inactive). In addition, the slope in assay [6] is 0.00578 (inactive).

Regarding `COc1ccc(NC(=O)CN2CCCCC2)cc1`, the cell count in assay [1] worked out at 494. The inhibition is -1.5% (inactive) in assay [1], -23.4% (inactive) in assay [3], 3.07% (inactive) in assay [7] and 11.2% (inactive) in assay [8]. In addition, the inhibition of aggregation in assay [2] was 5.5% (inactive). The nuclei count in assay [2] amounted to 110%; in assay [3], 121%. Moreover, the fluorescence slope in assay [4] was -0.414 (inactive). In addition, in assay [5], the NADPH fluorescence slope is -2.7e-05 (inactive). Moreover, the slope in assay [6] was 0.00355 (inactive).

With `CCC(CC)C(=O)Nc1cccc(C(=O)NCc2ccco2)c1`, in assay [1], the cell count was 295. Besides, the inhibition in assay [1] was 2.3% (inactive); in assay [3] it was -100% (inactive); in assay [7], -5.68% (inactive); in assay [8] it was -18.7% (inactive). Also, the inhibition of aggregation in assay [2] is -17.4% (inactive). For the same molecule, the nuclei count turned out to be 107% in assay [2] and 138% in assay [3]. In addition, the fluorescence slope in assay [4] was -0.428 (inactive). Moreover, the NADPH fluorescence slope in assay [5] was -1.2e-05 (inactive). Further, the slope in assay [6] is 0.00559 (inactive).

One may read the inhibition as the drop in the measured response relative to a control, in per cent.

These data come from PubChem BioAssay.
